Assay [1] relates to Human papillomavirus type 1a protein E7 (residues 44-93). As to the kind of experiment: small molecules binding HPV E7 44-93 – biochemical, small-molecule microarray, residues 44-93, 635 nm fluorescence, primary screen (AID 1108).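 Also: E7 fragment applied at 1 µg/mL in TBST for 1 h at 4 C; score combines spot fluorescence with its signal to noise ratio.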 The conditions noted are these: fluorescence 635 nm, higher = more signal.
Assay [2] is described as follows: hepatitis C replication reporter changes, two-sided – Huh7 cells, luciferase reporter, HCV replication inhibitor project, primary screen (AID 1109).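 Also: huh7 hepatoma cells harbouring a luciferase neomycin HCV replicon reporter; luciferase luminescence as measure of HCV replicon replication; test concentration not given here.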 The conditions noted are these: Huh7 HCV replicon luciferase reporter, 48 h; higher = more signal.
For assay [3], the target named is Left-right determination factor 2 (Homo sapiens) (UniProt O00292). The assay can be described thus: small molecules binding LEFTY2 protein – biochemical, small-molecule microarray, 635 nm fluorescence scan, primary screen (AID 1110). As to conditions: higher = more signal.
For assay [4], the target named is Calmodulin-1 (Homo sapiens) (UniProt P0DP23). The assay can be described thus: small molecules binding calmodulin-1 with EGTA – biochemical, small-molecule microarray, Cy5-labelled CALM1, profiling panel (AID 1111).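 Also: labelled calmodulin applied in Tris saline Tween buffer holding calcium plus EGTA and DTT.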 The conditions noted are these: Cy5-CALM1 binding fluorescence, higher = more signal.
For assay [5] the target is unchanged. As to the kind of experiment: small molecules binding Ca-loaded calmodulin-1 – biochemical, small-molecule microarray, Cy5-labelled CALM1, plus calcium, artefact control for SMM control-protein annotation, profiling panel (AID 1112).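 Also: score merges spot fluorescence with signal to noise from triplicate slides.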 The conditions noted are these: Cy5-CALM1 binding fluorescence, higher = more signal.
Assay [6] can be described thus: probe aWnt5a binding to arrayed compounds – biochemical, biotinylated probe, 635/667 nm fluorescence, primary screen (AID 1113).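 Also: score merges 667 nm fluorescence intensity with signal-to-noise per printed feature.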 The conditions noted are these: small-molecule microarray, higher = more signal.
Assay [7] is described as follows: probe aShh binding to arrayed compounds – biochemical, biotinylated probe, 635/667 nm fluorescence, primary screen (AID 1114).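 Also: probe is biotin-labelled aShh protein from a stem cell growth factor screen; measures binding of labelled protein to compounds printed on the slide; score merges feature fluorescence at 667 nm with signal-to-noise.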 As to conditions: small-molecule microarray, higher = more signal.
Assay [8] is described as follows: probe aNog binding to arrayed compounds – biochemical, biotinylated probe, 635/667 nm fluorescence, primary screen (AID 1115).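 Also: probe is biotinylated aNog protein used at 0.15 µg/mL for 1 h at 4 C; z-score combines 667 nm fluorescence of each spot with its signal to noise.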 The conditions noted are these: small-molecule microarray, higher = more signal.
The target of assay [9] is Torsin-1A-interacting protein 1 (Homo sapiens) (UniProt Q5JTV8). The assay can be described thus: compound microarray binding of lysate hLAP1 – cell lysate, small-molecule microarray, COS7 lysate, 635/667 nm fluorescence, primary screen (AID 1116). The conditions noted are these: 635 nm fluorescence, higher = more signal.
For assay [10], the target named is Alpha-bungarotoxin (Bungarus multicinctus) (UniProt P60615). As to the kind of experiment: compounds binding labelled alpha-BTX control protein – biochemical, small-molecule microarray, Alexa647 label, 635/667 nm fluorescence, artefact control for SMM control protein annotation, profiling panel (AID 1117). As to conditions: alpha-BTX-A647 binding fluorescence, higher = more signal.
Alpha-bungarotoxin (Bungarus multicinctus), sequence (P60615 whole entry, looked up): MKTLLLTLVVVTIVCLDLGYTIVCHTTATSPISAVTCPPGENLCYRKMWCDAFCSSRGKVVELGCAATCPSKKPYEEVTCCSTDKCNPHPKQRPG

Torsin-1A-interacting protein 1 (Homo sapiens), sequence (Q5JTV8 whole entry, looked up): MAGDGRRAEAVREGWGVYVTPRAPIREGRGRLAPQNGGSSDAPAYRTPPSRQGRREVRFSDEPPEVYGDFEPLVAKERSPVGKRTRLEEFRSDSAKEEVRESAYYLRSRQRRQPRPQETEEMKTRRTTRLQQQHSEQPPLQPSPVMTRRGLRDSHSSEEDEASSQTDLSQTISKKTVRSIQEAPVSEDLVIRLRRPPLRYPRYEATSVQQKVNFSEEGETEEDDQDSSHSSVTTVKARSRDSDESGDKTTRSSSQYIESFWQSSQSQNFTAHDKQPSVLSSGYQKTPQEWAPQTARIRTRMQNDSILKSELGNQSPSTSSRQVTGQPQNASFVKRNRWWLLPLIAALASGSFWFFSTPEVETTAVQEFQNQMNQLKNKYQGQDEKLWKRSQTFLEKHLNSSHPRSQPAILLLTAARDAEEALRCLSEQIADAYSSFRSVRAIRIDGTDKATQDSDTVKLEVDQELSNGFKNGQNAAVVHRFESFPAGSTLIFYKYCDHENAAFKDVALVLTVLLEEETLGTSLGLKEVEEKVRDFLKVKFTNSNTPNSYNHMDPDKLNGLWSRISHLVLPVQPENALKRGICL
Left-right determination factor 2 (Homo sapiens), sequence (O00292 whole entry, looked up): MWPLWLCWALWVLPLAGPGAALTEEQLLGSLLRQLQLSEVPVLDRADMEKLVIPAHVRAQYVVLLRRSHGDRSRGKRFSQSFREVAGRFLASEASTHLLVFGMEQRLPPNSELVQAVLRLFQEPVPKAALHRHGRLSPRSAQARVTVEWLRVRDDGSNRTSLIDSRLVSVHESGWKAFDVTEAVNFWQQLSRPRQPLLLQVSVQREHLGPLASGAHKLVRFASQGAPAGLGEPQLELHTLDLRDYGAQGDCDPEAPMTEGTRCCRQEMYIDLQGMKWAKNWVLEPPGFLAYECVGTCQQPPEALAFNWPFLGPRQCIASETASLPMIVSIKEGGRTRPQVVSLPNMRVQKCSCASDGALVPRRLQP

For the molecule `COCCn1c(C(=O)N2CCCC2)cc2c1C[C@H]1CN(C(=O)c3ccccc3)[C@@](Cc3ccccc3)(C(=O)OC)[C@@H]21`, the composite z-score was 1.51 in assay [1]; 0.222 in assay [3]; 1.89 in [4]; 0.808 in [5]; 0.869 in assay [6]; 1.3 in [7]. The values for the composite z-score in assay [8], in assay [9] and in assay [10] were 2.73, 1.12 and 0.253, respectively. Also, the z-score in assay [2] was -0.976.
For the molecule `O=c1cccc(-c2ccccc2C(F)(F)F)o1`, the composite z-score in assay [1] is -0.438; in assay [3], -0.747; in assay [4], -0.294; in [5] it was 0.243; in [6], 0.421; in assay [7], 0.417. Further, the composite z-score in assay [8] was 1.08; in assay [9] it was -0.211; in assay [10] it was -0.678. Besides, the z-score in assay [2] was -0.445.
On to `C[N+](C)(C)CCCCCCNC(=O)[C@H]1C[C@H]2C(=O)NCC(=O)N2[C@H]1c1cccc(OCCO)c1`, for which the composite z-score in [1] was 0.626; in assay [3], 1.5; in assay [4], -0.748; in [5], -0.95; in assay [6], -0.096; in assay [7], -0.311. In addition, the composite z-score in assay [8] is -0.231; in [9], 0.509; in assay [10] it was 0.355. The same molecule displayed a z-score in assay [2] of 0.643.
In the case of `NC(=O)N1C(=O)C2C(C1=O)C1C=C(CCCO)C2C(c2ccc(CN3CCCC3)cc2)N1Cc1cccc(OC(F)(F)F)c1` (stereo not given), the composite z-score was 0.433 in assay [1]; 0.565 in [3]; 0.011 in assay [4]; -0.202 in assay [5]; -0.104 in [6]; 0.296 in assay [7]. The results for the composite z-score in assay [8], in assay [9] and in [10] were 0.429, -0.226 and 0.546, respectively. Moreover, in assay [2], the z-score is -3.48.
Turning to `CCCCC(=C=CC[C@@H](O)c1ccc(OCCO)cc1)C[C@@H](O)c1ccccn1`, the composite z-score in assay [1] was -0.0715; in assay [3] it was 0.288; in assay [4] it was 0.421; in assay [5], 0.0751; in assay [6], -0.0685; in assay [7], 0.0611. Besides, the composite z-score in [8] worked out at 0.157; in [9], 0.642; in assay [10], 0.0829. The z-score in assay [2] is -1.49.
As for `C=C(COC)/C(=C/C[C@H](OC(=O)c1ccncc1)c1ccc(OCCO)cc1)c1cc(C(=O)OC)ccc1OC`, the composite z-score was 1.42 in assay [1]; 0.431 in assay [3]; 0.579 in assay [4]; -0.467 in [5]; 0.0077 in assay [6]; 0.157 in assay [7]. The composite z-score in assay [8] was 0.484; in [9], 1.18; in assay [10], 1.23. The z-score in assay [2] was -1.66.
In the case of `CC(C)CNC(=O)[C@@H]1c2ccccc2C(=O)N(C2Cc3ccccc3C2)[C@H]1c1ccc(CO)cc1`, the composite z-score in [1] was 1.11; in assay [3] it was -0.325; in assay [4] it was -0.588; in assay [5] it was -0.616; in assay [6], -0.101; in [7] it was -0.185. Besides, the composite z-score in assay [8] was 0.325; in assay [9], 0.691; in assay [10] it was -0.205. For the same molecule, in assay [2], the z-score was -0.235.
In the case of `COC(=O)[C@@]1(Cc2ccc(OC)cc2)[C@H]2c3cc(C(=O)N(C)C)n(Cc4ccsc4Br)c3C[C@H]2CN1C(=O)c1ccccc1`, the composite z-score in [1] was 0.835; in assay [3], -0.318; in assay [4], 1.01; in [5], 0.511; in assay [6], 0.281; in assay [7], 0.696. Further, the composite z-score in assay [8] was 1.61; in [9], 2.24; in [10], 0.177. Further, the z-score in assay [2] is -0.235.
For `CN(C)CCCC[C@@H]1NC(=O)[C@@H]2C[C@H](C(=O)NCCCCCCNC(=O)CS)[C@H](c3cccc(OCCO)c3)N2C1=O`, the composite z-score is -0.275 in assay [1]; 0.0929 in assay [3]; -0.172 in assay [4]; -0.221 in assay [5]; -0.0478 in [6]; -0.209 in assay [7]. Also, the composite z-score in [8] was -0.103; in [9] it was 0.947; in assay [10] it was 0.0727. Besides, the z-score in [2] is -0.149.
With `[N-]=[N+]=Nc1ccccc1[C@@H]1OC(c2ccc(OCCCO)cc2)=N[C@]1(Cc1ccccc1)C(N)=O`, the composite z-score in assay [1] is 1.06; in assay [3] it was -0.391; in [4], 1.04; in [5] it was 0.719; in assay [6], -0.166; in [7], 0.173. Further, the composite z-score in [8] was -0.0956; in [9], 0.0305; in assay [10], 0.209. The z-score in assay [2] was -0.837.
As for `C[C@H]1C2[C@H](Cc3ccccc3)NC(=O)[C@]23C(=O)NCC(=O)N2CCC[C@H]2C(=O)NC/C=C\C/C=C/C3[C@@H]2O[C@]12C` (stereo not given in full), the composite z-score is -0.8 in assay [1]; 0.245 in assay [3]; -0.549 in assay [4]; -0.698 in assay [5]; -0.0417 in assay [6]; -0.2 in assay [7]. For the same molecule, the composite z-score in [8] is -0.28; in assay [9], -0.177; in [10], -0.246. In assay [2], this molecule returned a z-score of 0.288.
In the case of `CCCCN1CC=CC23O[C@@H]4C=CCOC(=O)[C@@H]4[C@H]2C(=O)N(C(CO)C(C)C)[C@@H]3C1=O` (stereo not given in full), the composite z-score is -0.321 in assay [1]; -0.383 in [3]; -0.782 in assay [4]; -0.828 in [5]; -0.173 in [6]; -0.138 in assay [7]. The results for the composite z-score in assay [8], in [9] and in assay [10] were -0.381, -0.457 and -0.843, respectively. Further, the z-score in assay [2] was -1.23.
Take `COCCOC(=O)N1C(=O)[C@@]2(c3cc(C#CC4=CCCCC4)ccc31)[C@H](c1ccccc1OCCO)N1[C@H](c3ccccc3)[C@H](c3ccccc3)OC(=O)[C@H]1[C@@H]2C(N)=O`: the composite z-score in assay [1] is 1.32; in assay [3] it was 0.62; in assay [4], 0.367; in [5], -0.416; in assay [6], -0.0758; in [7] it was -0.167. Besides, the results for the composite z-score in assay [8], in [9] and in assay [10] were -0.512, 0.383 and 0.161, respectively. The z-score in assay [2] is -3.44.
Consider `CC(C)C[C@H]1NC(=O)[C@@]23C(=O)N[C@@H](Cc4ccccc4)C2[C@H](C)[C@@]2(C)O[C@H]2C3/C=C/C/C=C\CNC(=O)[C@@H]2CCCN2C1=O` (stereo not given in full), for which the composite z-score in assay [1] is 0.612; in [3], 0.459; in assay [4], -0.0621; in assay [5] it was -0.576; in assay [6], -0.0704; in [7] it was 0.111. The composite z-score came to 0.283 in [8], 0.268 in assay [9] and 0.288 in assay [10]. Also, in [2], the z-score was -0.0034.
Take `CC(C)C[C@@H]1NC(=O)[C@@H]2C[C@H](C(=O)O)[C@H](c3ccc(O)cc3)N2C1=O`: the composite z-score in assay [1] is 0.309; in assay [3], 0.695; in assay [4] it was 1.31; in assay [5], 0.192; in assay [6], -0.0512; in [7], 0.0611. Also, the composite z-score in assay [8] was 0.116; in assay [9] it was 1.22; in assay [10] it was 1.64. Moreover, the z-score in assay [2] was -0.836.
Consider `C=CCC(OC(C)=O)[C@@H]1[C@@H](N(Cc2ccc(-c3cccc(C(F)(F)F)c3)o2)C(=O)Cc2ccc(F)cc2)c2cc(OCCCO)ccc2N1C(=O)c1ccc2ccccc2n1` (stereo not given in full), for which the composite z-score in assay [1] was -0.848; in assay [3] it was -0.0009; in assay [4], -0.297; in assay [5], 0.195; in [6], -0.0462; in [7] it was -0.185. For the same molecule, the figures for the composite z-score in assay [8], in assay [9] and in [10] were -0.172, 0.0265 and -0.124, respectively. In assay [2], the z-score is -0.937.
For the molecule `C=CCC(OC(C)=O)[C@@H]1[C@@H](N(Cc2ccc(-c3cccc(C(F)(F)F)c3)o2)C(=O)c2cccc3ccccc23)c2cc(OCCCO)ccc2N1C(=O)c1ccc2ccccc2n1` (stereo not given in full), the composite z-score is -0.193 in assay [1]; -0.309 in [3]; -0.484 in assay [4]; -0.108 in assay [5]; -0.0459 in assay [6]; 0.227 in [7]. Further, the figures for the composite z-score in assay [8], in [9] and in assay [10] were 0.169, 0.406 and -0.482, respectively. In assay [2], this molecule gave a z-score of 0.66.
`[N-]=[N+]=NCc1ccccc1C[C@]1(C(=O)NCc2ccccc2)N=C(c2ccc(OCCCO)cc2)O[C@H]1c1ccccc1CN=[N+]=[N-]`: the composite z-score in assay [1] was 1.42; in assay [3], -0.578; in assay [4], 1.36; in [5], 0.533; in [6] it was 0.0474; in assay [7] it was 0.338. In addition, the composite z-score is -0.0439 in assay [8], 1.9 in assay [9] and 1.87 in assay [10]. Also, the z-score in assay [2] is -2.3.

(Values after PubChem BioAssay.)
